Experiment [1] can be described thus: qHTS assay for small molecule antagonists of peroxisome proliferator-activated receptor delta signaling (AID 588535).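 Further: cells co-treated with a PPAR-delta agonist as stimulator during compound exposure.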 The note with it: HEK293T PPARd-UAS-bla, beta-lactamase FRET ratio, 18 h; 460 nm channel. The procedure, abridged: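 Compounds tested in titration on PPAR-delta-UAS-bla HEK293T cells grown in charcoal/dextran-stripped serum (2%); beta-lactamase activity read via CCF4 emission at 460 and 530 nm.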

Experiment [2] deals with Peroxisome proliferator-activated receptor gamma (Homo sapiens) (UniProt P37231). The experiment is described as follows: qHTS assay for small molecule agonists of peroxisome proliferator-activated receptor gamma signaling (AID 588536; active means well fitted curve in the direction sought with a large enough effect in the signal ratio, with a control signal flat, not every such curve was filed as active; the % refers to the signal ratio;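 further: 0% = DMSO basal wells and 100% = rosiglitazone at 2 µM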). The settings on record: HEK293 PPARg-UAS-bla, beta-lactamase ratio, 16 h, percent of rosiglitazone response, DMSO as zero; series mostly up to 76.7 µM. Summed up: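 This is an agonist-mode beta-lactamase reporter assay in HEK293 PPAR-gamma-UAS-bla cells with 1% charcoal/dextran FBS. Compound titrations ran 16 h at 37 C before CCF4 detection. EC50 and efficacy are Hill fits scaled to 2 uM rosiglitazone (100%) and DMSO basal.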
For orientation: qHTS replaces the single test concentration by a dilution series.

Experiment [3] shares this target. The experiment is described as follows: qHTS assay for small molecule antagonists of peroxisome proliferator-activated receptor gamma signaling (AID 588537; active means well fitted inhibition curve with a large enough effect in the signal ratio, with a control signal flat, not every such curve was filed as active; the % refers to the signal ratio;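 further: reporter cells co-stimulated with 50 nM rosiglitazone agonist during compound treatment; % of control where 0% means no effect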). The note with it: HEK293 PPARg-UAS-bla, beta-lactamase ratio, antagonist mode; series mostly up to 76.8 µM. Summed up:
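HEK293 cells, PPAR-gamma-UAS-bla, 3000/well. Pre-incubation 6-6.5 h, 37 C. Compound titration with rosiglitazone 50 nM final, 16 h. CCF4 dye, 2 h RT, dual-emission fluorescence.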

Experiment [4] concerns the target Vitamin D3 receptor (Homo sapiens) (UniProt P11473). The experiment is described as follows: qHTS assay for small molecule antagonists of vitamin D receptor signaling (AID 588541; calls by dose curve;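 further: receptor activated by calcitriol during compound treatment; on the % scale 0 is the no-effect control and ±100 the full control effect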). The settings on record: HEK293T VDR-UAS-bla, beta-lactamase ratio, antagonist mode; series mostly up to 76.7 µM. The procedure, abridged:
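VDR-UAS-bla HEK293T cells (2000/well, 2% charcoal-stripped FBS) were treated with titrated compounds plus 1-alpha,25-dihydroxyvitamin D3 (50 nM or 3 nM final) for 16 h at 37 C. CCF4 beta-lactamase fluorescence was read; Hill fits gave IC50.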

Experiment [5] shares this target. Description: qHTS assay for small molecule agonists of vitamin D receptor signaling (AID 588543; calls by dose curve;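 further: 0% = DMSO basal and 100% = reference agonist control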). The note with it: HEK293T VDR-UAS-bla, beta-lactamase ratio, 16 h; series mostly up to 76.8 µM. Summed up:
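β-lactamase reporter, VDR-UAS-bla HEK293T, agonist mode. Cells plated 5 h at 37 °C, compound titration 16 h at 37 °C, CCF4 dye 2 h RT, ratio 460/530 nm. Hill fit → EC50, efficacy vs 50 nM 1α,25-(OH)2D3.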

Experiment [6] can be described thus: qHTS assay for small molecule agonists of retinoid X receptor alpha signaling (AID 588544; calls by dose curve;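 on activation: 0% = DMSO basal wells and 100% = reference agonist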). The note with it: HEK293T RXRa-UAS-bla, beta-lactamase reporter, 18 h; 530 nm emission.
For experiment [7], the target named is Retinoic acid receptor RXR-alpha (Homo sapiens) (UniProt P19793). The description is as above. The note with it: HEK293T RXRa-UAS-bla, beta-lactamase reporter, 18 h; series mostly up to 76.7 µM.
For experiment [8], the target named is Thyroid hormone receptor beta (Homo sapiens) (UniProt P10828). The experiment is described as follows: qHTS assay for small molecule agonists of thyroid hormone receptor beta signaling (AID 588545; calls by dose curve;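 further: 0% = DMSO only and 100% = 10 nM T3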). The settings on record: TR-UAS-bla GripTite HEK 293, beta-lactamase ratio, agonist mode, 18 h; series mostly up to 76.7 µM. The procedure, abridged:
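Compounds were tested as agonists in TR-UAS-bla-GripTite HEK 293 cells. After 18 hrs at 37 C, CCF4 substrate was added and fluorescence read after 2 hrs at room temperature.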

A short description of experiment [9]: qHTS assay for small molecule antagonists of retinoid X receptor alpha signaling (AID 588546; active means well fitted inhibition curve with a large enough effect in the signal ratio, with a control signal flat, not every such curve was filed as active; the % refers to the signal ratio;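 further: cells stimulated with 9-cis-retinoic acid as agonist; on the % scale 0 is the no-effect control and ±100 the full control effect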). The note with it: HEK293T RXRa-UAS-bla, beta-lactamase ratio, antagonist mode; measured here: W530 green channel, cytotoxicity proxy. The procedure, abridged: (§1)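 Beta-lactamase reporter inhibition, read as CCF4 fluorescence ratio (ex 405, em 460/530 nm) after 2 h at RT. HEK293T UAS-bla cells, 2500/well, were stimulated with 9-cis-RA at 500 or 100 nM final alongside test compound for 18 h at 37 C.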

The target in experiment [10] is Retinoic acid receptor RXR-alpha (Homo sapiens) (UniProt P19793). Described as above. The note with it: HEK293T RXRa-UAS-bla, beta-lactamase ratio, antagonist mode. The procedure, abridged:
as §1

A short description of experiment [11]: qHTS assay for small molecule activators of the p53 signaling pathway (AID 651743; active means well fitted activation curve with a large enough effect in the signal ratio, not every such curve was filed as active; the % refers to the signal ratio; further: % of control where 0% means no effect). The note with it: HCT-116 p53RE-bla, beta-lactamase FRET ratio, 16 h; activation: stronger effect = higher value. Summed up:
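Here HCT-116 cells with an integrated p53-responsive beta-lactamase gene were incubated with compounds (16 hours, 37 C) after a 5-hour plating period; beta-lactamase activity was detected as fluorescence intensity via B/G FRET substrate.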

The nature of experiment [12]: qHTS assay for small molecule activators of the nuclear factor-kappa B (NF-kB) signaling pathway (AID 651749; active means well fitted activation curve with a large enough effect in the signal ratio; the % refers to the signal ratio; further: % of control where 0% means no effect). The note with it: NF-kB-bla ME-180 cells, beta-lactamase FRET ratio, 16 h; activation: stronger effect = higher value. Summed up:
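Beta-lactamase reporter expression, controlled by NF-kB response elements in ME-180 cells, was quantified fluorometrically via FRET disruption; cells at 2,000/well had been incubated with 23 nL test compound for 16 hr.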

A short description of experiment [13]: qHTS assay for environmental chemicals that activate the Aryl hydrocarbon Receptor (AhR) signaling pathway (AID 651777). Further: % of control where 0% means no effect; nearly all actives have a fitted effect of over 15% in size. The note with it: 1A2-DRE human hepatoma cells, luciferase, 24 h; activation: stronger effect = higher value. Summed up:
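Human hepatoma 1A2-DRE cells stably carrying a DRE/CYP1A2 promoter–luciferase reporter, 1,200 cells/well, exposed to compound 24 hr at 37 C. Luciferase read by One-Glo luminescence after 30 min at room temperature; increased signal marks AhR activation.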

The target of experiment [14] is Peroxisome proliferator-activated receptor alpha (Homo sapiens) (UniProt Q07869). The experiment is described as follows: qHTS assay for small molecule agonists of the peroxisome proliferator-activated receptor alpha (PPARalpha) signaling pathway (AID 651778). Further: % of control where 0% means no effect. The settings on record: PathHunter PPARalpha complementation, chemiluminescence, 6 h; max response: stronger effect = higher value. The procedure, abridged:
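Cells plated at 2,000/well and held overnight at 37 C, 5% CO2, then compound added by pin tool for 6 hr; after PathHunter detection reagent and 60 min at room temperature, chemiluminescence from enzyme complementation was read.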

A short description of experiment [15]: qHTS assay for small molecule agonists of the antioxidant response element (ARE) signaling pathway measured by Nrf2-dependant transcriptional activity (AID 720636; active means well fitted curve in the direction sought with a large enough effect in the repeat runs; an effect the other way counts as inactive or inconclusive; further: % of control where 0% means no effect). The note with it: ARE-luc HepG2, Nrf2 luciferase reporter, 16 h; series mostly up to 92.4 µM. Summed up: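 ARE-luc HepG2 cells carrying an Nrf2-responsive luciferase reporter, in medium with 1% dialyzed FBS, exposed to compound for 16 hr at 37 C, 5% CO2. Luminescence read 30 min after ONE-Glo addition.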

The nature of experiment [16]: qHTS assay for small molecule agonists of the antioxidant response element (ARE) signaling pathway measured by Nrf2-dependant transcriptional activity - cell viability counter screen (AID 720653; active means well fitted curve in the direction sought with a large enough effect in the repeat runs; an effect the other way counts as inactive or inconclusive; further: potency means the concentration at half of the fitted maximal effect; on max response: on the % scale 0 is the no-effect control and ±100 the full control effect). The settings on record: ARE-bla HepG2 viability, CellTiter-Glo ATP luminescence, 16 h; max response: stronger effect = lower value. The procedure, abridged:
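ARE-bla HepG2 cells (2,000/well) rested 5 hrs at 37C/5% CO2, then exposed to compounds in DMSO for 16 hrs. Viability was read in the same wells as intracellular ATP by luminescence, 30 min at room temperature after reagent addition.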

A short description of experiment [17]: qHTS assay for cell viability of HEK293 cells (AID 743288). Further: nearly all actives have a fitted effect of over 50% in size. Further: potency means the concentration at half of the fitted maximal effect. On max response: on the % scale 0 is the no-effect control and ±100 the full control effect. The note with it: ATP luminescence (CellTiter-Glo), 18 h; max response: stronger effect = lower value. Summed up: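 ATP luminescence (CellTiter-Glo) reports metabolically competent cell number after parental HEK293 cells, 2,000/well, were treated with DMSO-dissolved compounds for 18 h at 37 C; reagent incubation 30 min, room temperature.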

The nature of experiment [18]: qHTS assay for cell viability of the p53RE-bla HCT-116 cell line (AID 743292). Further: nearly all actives have a fitted effect of over 55% in size. Further: potency means the concentration at half of the fitted maximal effect. The settings on record: p53RE-bla HCT-116 viability, ATP luminescence, 16 h; series mostly up to 95 µM. Summed up:
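CellSensor p53RE-bla HCT-116 cells (4,000/well) pre-incubated 5 h at 37 C, then exposed to compounds in DMSO for 16 h at 37 C. Viability read as ATP content by CellTiter-Glo luminescence after 30 min at room temperature.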

The target in experiment [19] is Nuclear receptor subfamily 1 group I member 2 (Rattus norvegicus) (UniProt Q9R1A7). The experiment is described as follows: qHTS assay for small molecule activators of the rat pregnane X receptor (rPXR) signaling pathway (AID 651751; call rule not given here; further: 0% is about no effect). The settings on record: rPXR reporter cells, luciferase (One-Glo), 24 h.
The nature of experiment [20]: qHTS assay for small molecule activators of the human pregnane X receptor (PXR) signaling pathway (AID 720659; call rule not given here; further: 0% is about no effect). The note with it: DPX-2 HepG2 CYP3A4-luciferase, 24 h; series mostly up to 92.3 µM.

Several values for one entry are separate records, joined by “and”; a condition that tells them apart may be missing. Equal values may be shown once. Results filed as inconclusive are left out. The source holds several records for some structures; these can differ, active in one and inactive in another. Activity calls are given as the source filed them. Unless noted, the call rests on the fitted dose curve; in most records, active means well fitted curve in the direction sought with a large enough effect; inconclusive means small, poorly fitted or top-dose-only effect, or another doubt; inactive means no such curve, though single readings can be large; an effect the other way counts as inactive or inconclusive.

Chain of Peroxisome proliferator-activated receptor gamma (Homo sapiens) (P37231 whole entry, looked up): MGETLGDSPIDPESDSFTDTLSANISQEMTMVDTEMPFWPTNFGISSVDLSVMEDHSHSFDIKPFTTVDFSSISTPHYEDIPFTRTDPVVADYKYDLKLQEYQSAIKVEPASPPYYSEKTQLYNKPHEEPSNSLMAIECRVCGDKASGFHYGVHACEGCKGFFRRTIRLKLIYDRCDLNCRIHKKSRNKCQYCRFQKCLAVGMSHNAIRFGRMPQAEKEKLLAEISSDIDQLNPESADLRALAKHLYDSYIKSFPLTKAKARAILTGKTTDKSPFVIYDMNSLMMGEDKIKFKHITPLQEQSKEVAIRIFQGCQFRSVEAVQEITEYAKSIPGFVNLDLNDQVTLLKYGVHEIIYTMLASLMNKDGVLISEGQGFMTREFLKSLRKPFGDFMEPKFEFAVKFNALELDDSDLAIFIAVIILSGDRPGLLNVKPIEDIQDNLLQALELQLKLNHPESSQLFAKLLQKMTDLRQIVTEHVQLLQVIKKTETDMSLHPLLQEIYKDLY
Chain of Peroxisome proliferator-activated receptor alpha (Homo sapiens) (Q07869 whole entry, looked up): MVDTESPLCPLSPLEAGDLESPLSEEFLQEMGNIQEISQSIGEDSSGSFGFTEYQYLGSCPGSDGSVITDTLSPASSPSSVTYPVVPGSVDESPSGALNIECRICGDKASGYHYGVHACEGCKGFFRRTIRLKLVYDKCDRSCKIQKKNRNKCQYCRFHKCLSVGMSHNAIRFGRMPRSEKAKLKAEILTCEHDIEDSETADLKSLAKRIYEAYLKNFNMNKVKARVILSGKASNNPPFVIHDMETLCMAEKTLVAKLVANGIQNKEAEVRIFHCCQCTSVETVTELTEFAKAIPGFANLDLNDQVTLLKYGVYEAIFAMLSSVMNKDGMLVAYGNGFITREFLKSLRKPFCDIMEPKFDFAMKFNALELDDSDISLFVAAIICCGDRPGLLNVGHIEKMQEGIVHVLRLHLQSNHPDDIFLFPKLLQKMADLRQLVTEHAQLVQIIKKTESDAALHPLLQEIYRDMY
Chain of Thyroid hormone receptor beta (Homo sapiens) (P10828 whole entry, looked up): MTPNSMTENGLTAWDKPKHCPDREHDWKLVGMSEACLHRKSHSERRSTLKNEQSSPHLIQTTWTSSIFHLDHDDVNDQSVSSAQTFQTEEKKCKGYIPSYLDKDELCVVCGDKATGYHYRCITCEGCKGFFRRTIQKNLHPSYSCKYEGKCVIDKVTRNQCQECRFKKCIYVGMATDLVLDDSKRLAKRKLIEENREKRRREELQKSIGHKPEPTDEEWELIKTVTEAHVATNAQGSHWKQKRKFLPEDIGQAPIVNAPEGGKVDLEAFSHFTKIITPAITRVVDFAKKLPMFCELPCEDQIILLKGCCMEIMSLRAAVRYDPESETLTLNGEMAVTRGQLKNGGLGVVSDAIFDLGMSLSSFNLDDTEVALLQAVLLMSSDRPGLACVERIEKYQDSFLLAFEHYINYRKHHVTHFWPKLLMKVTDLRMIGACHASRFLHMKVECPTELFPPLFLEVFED
Chain of Retinoic acid receptor RXR-alpha (Homo sapiens) (P19793 whole entry, looked up): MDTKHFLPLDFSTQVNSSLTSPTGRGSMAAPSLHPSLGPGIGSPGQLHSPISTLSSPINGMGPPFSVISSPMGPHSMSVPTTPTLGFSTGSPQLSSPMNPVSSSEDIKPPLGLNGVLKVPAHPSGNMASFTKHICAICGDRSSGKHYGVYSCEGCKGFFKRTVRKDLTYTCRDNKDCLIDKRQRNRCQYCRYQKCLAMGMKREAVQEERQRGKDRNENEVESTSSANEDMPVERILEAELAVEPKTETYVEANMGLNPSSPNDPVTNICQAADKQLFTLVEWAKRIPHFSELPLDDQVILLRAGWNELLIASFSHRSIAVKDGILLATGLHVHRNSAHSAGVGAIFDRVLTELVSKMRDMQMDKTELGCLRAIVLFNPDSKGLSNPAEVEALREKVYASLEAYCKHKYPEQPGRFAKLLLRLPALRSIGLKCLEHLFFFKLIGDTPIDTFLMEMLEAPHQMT
Chain of Nuclear receptor subfamily 1 group I member 2 (Rattus norvegicus) (Q9R1A7 whole entry, looked up): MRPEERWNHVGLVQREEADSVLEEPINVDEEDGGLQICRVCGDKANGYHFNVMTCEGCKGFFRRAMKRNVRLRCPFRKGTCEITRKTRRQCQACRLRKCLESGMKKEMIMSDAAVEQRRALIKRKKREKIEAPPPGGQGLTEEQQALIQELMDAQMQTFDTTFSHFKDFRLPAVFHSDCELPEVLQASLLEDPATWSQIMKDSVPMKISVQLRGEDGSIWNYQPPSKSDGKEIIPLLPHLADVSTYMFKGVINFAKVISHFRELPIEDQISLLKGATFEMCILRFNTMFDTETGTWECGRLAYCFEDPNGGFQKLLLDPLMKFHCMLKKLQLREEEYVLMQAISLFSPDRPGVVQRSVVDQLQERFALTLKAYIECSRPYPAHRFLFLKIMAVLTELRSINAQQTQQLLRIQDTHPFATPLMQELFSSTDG
Chain of Vitamin D3 receptor (Homo sapiens) (P11473 whole entry, looked up): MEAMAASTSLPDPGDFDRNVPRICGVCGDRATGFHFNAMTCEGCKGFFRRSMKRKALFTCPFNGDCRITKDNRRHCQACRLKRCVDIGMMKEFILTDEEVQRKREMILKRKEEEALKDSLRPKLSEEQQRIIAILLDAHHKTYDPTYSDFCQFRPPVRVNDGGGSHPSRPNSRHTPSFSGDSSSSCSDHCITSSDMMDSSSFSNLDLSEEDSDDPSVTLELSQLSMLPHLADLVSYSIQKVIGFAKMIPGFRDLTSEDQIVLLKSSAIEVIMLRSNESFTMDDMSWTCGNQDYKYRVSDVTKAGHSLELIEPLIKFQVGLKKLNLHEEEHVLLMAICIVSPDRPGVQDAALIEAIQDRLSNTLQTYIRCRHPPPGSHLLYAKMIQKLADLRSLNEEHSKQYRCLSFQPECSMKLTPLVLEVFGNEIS

On to `C[Si]1(C)O[Si](C)(C)O[Si](C)(C)O1`, for which the max response in [1] was -11.7%; in experiment [6], -4.52%; in experiment [9], -6.48%; in experiment [10], 2.26% (inactive); in [14], 0.478% (inactive); in [16], -2.26% (inactive). In addition, the max response in experiment [17] was -1.41% (inactive); in experiment [19], -5.54% (inactive). The result in experiment [2], in experiment [5] and in experiment [20] was inactive. For the same compound, the Potency result in experiment [3], in experiment [4], in [7], in [8], in experiment [15] and in experiment [18] was “inactive” in each case. The activation in [11] was -3.38% (inactive); in experiment [12] it was -0.149% (inactive); in experiment [13], 1% (inactive).

For `COC(=O)C(C)Oc1ccc(Oc2ncc(C(F)(F)F)cc2Cl)cc1` (stereo unspecified), the max response in [1] is -16.8%; in experiment [9], 5.42%; in experiment [10], -74.4% (inactive); in [14], 0.508% (inactive); in experiment [16] it was -10.2% (inactive); in [17], -21.9% (inactive). The max response in experiment [19] is -3.2% (inactive). Besides, the Potency entry in [3], in experiment [4], in experiment [8], in [15] and in experiment [18] was “inactive” each time. Moreover, the result in [5] and in experiment [20] was inactive. In addition, the activation in experiment [11] is -4.64% (inactive); in experiment [13], 0.251% (inactive).

As to `C=CCCCCCCCCCCCC`, the max response in experiment [1] is 14.9%; in [6], -6.65%; in experiment [9] it was -3.7%; in experiment [10], 10.9% (inactive); in experiment [14] it was -1.61% (inactive); in [16], 1.55% (inactive). Also, the results for the max response in [17] and in experiment [19] were 5.27% (inactive) and 1.46% (inactive), respectively. The result in experiment [2], in experiment [5] and in experiment [20] was inactive. The Potency entry in experiment [3], in experiment [4], in experiment [7], in experiment [8], in experiment [15] and in experiment [18] was “inactive” throughout. Further, the activation in experiment [11] was -3% (inactive); in experiment [13], 0.249% (inactive).

With `CCCCOCC(C)O` (stereo unspecified), the outcome in [2] and in [5] was inactive. The Potency result in [3], in experiment [7], in [8], in experiment [15] and in experiment [18] was “inactive” in each case. The max response is -5.52% in experiment [6]; 12% and -0.638% in experiment [9]; -37.2% (inactive) and 3.13% (inactive) in [10]; 0.397% (inactive) and 0.0173% (inactive) in experiment [14]; -1.21% (inactive) and -1.7% (inactive) in experiment [16]; -2.11% (inactive) in [17]. In experiment [19], the max response is 5.94% (inactive) and 2.87% (inactive). The activation was 0.734% (inactive) and -0.5% (inactive) in experiment [12]; 1.48% (inactive) and -0.559% (inactive) in experiment [13]. Also, the Potency in experiment [17] was 1410 µM (active).

Regarding `CCCCCCCCCCCC[N+](C)(C)[O-]`, the max response was -19.7% in experiment [1], 0.14% (inactive) in experiment [14], -6.24% (inactive) in experiment [16] and -22.6% (inactive) in [17]. In addition, the result in experiment [2] and in experiment [5] was inactive. The Potency entry in experiment [3], in experiment [4], in experiment [8] and in [18] was “inactive” throughout. Further, the activation in experiment [11] is 1.24% (inactive); in [12] it was 2.53% (inactive); in [13], 9.07% (inactive).

On to `CC(COCC(C)OC(=O)c1ccccc1)OC(=O)c1ccccc1` (stereo unspecified), for which the max response in experiment [1] was -1.92%; in [9], -1.17%; in experiment [10] it was -22% (inactive); in [14], 0.577% (inactive); in experiment [16], -9.83% (inactive); in [17], -11.6% (inactive). The result in experiment [2], in [5] and in experiment [20] was inactive. The Potency result in [3], in experiment [4], in [8], in experiment [15] and in experiment [18] was “inactive” each time. Moreover, in experiment [13], the activation was 1.91% (inactive).

With `CCCCCCCCCCCC(=O)OC`, the outcome in experiment [5] was inactive. In addition, the activation in [13] was 1.82% (inactive). In addition, in experiment [14], the max response was 2.34% (inactive). In addition, the Potency in experiment [16] is 35.5 µM (active); in [17], 25.1 µM (active); in experiment [18], 28.2 µM (active).

Values taken from PubChem BioAssay (NCATS).
